According to PubChem BioAssay (EPA / NIEHS):
“And” between values parts separate entries of the source, which are not always exact repeats. Equal entries are not always repeated. Inconclusive results are not listed. More than one record can exist for a structure, and the calls need not agree. The source made the active and inactive calls. Rule for the calls, unless noted: active = hit-call score of the fitted dose curve at least 0.9, where 1 is the maximum; inconclusive = response in the unintended direction; inactive = score below 0.9.

Legend:
[1] = target: Cellular tumor antigen p53 (Homo sapiens) (UniProt P04637); assay: TOX21_p53_BLA_p2_ratio: Tox21 HCT-116 p53 Agonism Beta-lactamase Assay, Ratio, Phase 2 (AID 2283592)
Sequence of Cellular tumor antigen p53 (Homo sapiens) (P04637 whole entry, looked up): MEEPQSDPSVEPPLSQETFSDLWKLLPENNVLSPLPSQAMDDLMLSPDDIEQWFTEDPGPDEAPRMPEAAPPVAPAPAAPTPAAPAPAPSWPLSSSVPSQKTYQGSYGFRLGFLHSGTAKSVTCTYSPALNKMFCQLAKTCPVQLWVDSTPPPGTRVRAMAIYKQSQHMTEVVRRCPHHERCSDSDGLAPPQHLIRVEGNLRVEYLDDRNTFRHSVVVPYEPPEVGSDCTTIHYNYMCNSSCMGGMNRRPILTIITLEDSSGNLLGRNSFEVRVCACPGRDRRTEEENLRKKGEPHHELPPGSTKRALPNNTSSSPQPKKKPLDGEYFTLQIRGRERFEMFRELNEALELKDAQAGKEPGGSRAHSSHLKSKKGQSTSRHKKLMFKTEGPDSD
Procedure, shortened: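 Plated HCT116 p53-bla cells (4000/well) received compound after 5 h, then 16 h at 37C/5% CO2. CCF4-AM added, 2 h RT. Ratio of 460 to 530 nm emission taken as the p53 reporter signal.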

[2] = target: Cellular tumor antigen p53 (Homo sapiens) (UniProt P04637); assay: TOX21_p53_BLA_p3_ratio: Tox21 HCT-116 p53 Agonism Beta-lactamase Assay, Ratio, Phase 3 (AID 2283596)
Procedure, shortened: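 Cells were seeded at 4000/well, rested 5 h at 37C, then dosed with DMSO compound solutions (217-fold dilution) for 16 h. CCF4-AM substrate was loaded for 2 h at room temperature, and the 460/530 nm emission ratio was fitted for gain of signal versus DMSO.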

[3] = target: Cellular tumor antigen p53 (Homo sapiens) (UniProt P04637); assay: TOX21_p53_BLA_p5_ratio: Tox21 HCT-116 p53 Agonism Beta-lactamase Assay, Ratio, Phase 5 (AID 2283599)
Procedure, shortened: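 HCT-116 cells carrying a p53-inducible beta-lactamase reporter were seeded at 4000 cells/well and dosed after 5 h with compound in DMSO (217-fold dilution). After 16 h at 37C, CCF4-AM substrate was added for 2 h, and the 460/530 nm emission ratio was scored as gain-of-signal versus DMSO.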

[4] = TOX21_p53_BLA_p4_viability: Viability Assessment in the Tox21 HCT-116 p53 Agonism Beta-lactamase Assay, Phase 4 (AID 2283597);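 note: hits lower the luminescence signal meaning cytotoxicity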
Procedure, shortened: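 Readout: ATP luminescence (CellTiter-Glo), measured 30 min after reagent addition at RT. The reagent followed a 2 h CCF4-AM incubation, and the cells had been exposed to compound for 16 h at 37C.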

[5] = TOX21_p53_BLA_p5_viability: Viability Assessment in the Tox21 HCT-116 p53 Agonism Beta-lactamase Assay, Phase 5 (AID 2283600)
Procedure, shortened: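 Workflow: seed 4000 cells per well, wait 5 h, add compounds (DMSO, 217-fold dilution), incubate 16 h, load CCF4-AM 2 h, add CellTiter-Glo, read luminescence after 30 min.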

[6] = target: Cellular tumor antigen p53 (Homo sapiens) (UniProt P04637); assay: TOX21_p53_BLA_p4_ratio: Tox21 HCT-116 p53 Agonism Beta-lactamase Assay, Ratio, Phase 4 (AID 2283601)
Procedure, shortened: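 HCT116 cells carrying an inducible beta-lactamase reporter were plated at 4000 cells/well, rested 5 h, then exposed to compounds in DMSO (217-fold dilution) for 16 h at 37C. CCF4-AM substrate was loaded 2 h at room temperature; 460/530 nm emission ratio scored gain-of-signal versus DMSO.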

PGR (gene 5241) [7] = target: PGR (gene 5241) (UniProt P06401); assay: TOX21_PR_BLA_Followup_Antagonist_ratio: Tox21 HEK293 Progesterone Receptor (PR) Antagonism Beta-lactamase Follow-Up Assay, Ratio (AID 2283934);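 note: PR-UAS-bla HEK293T cells stimulated with 1 nM R5020 agonist for 16 hr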
Sequence of PGR (gene 5241) (P06401 whole entry, looked up): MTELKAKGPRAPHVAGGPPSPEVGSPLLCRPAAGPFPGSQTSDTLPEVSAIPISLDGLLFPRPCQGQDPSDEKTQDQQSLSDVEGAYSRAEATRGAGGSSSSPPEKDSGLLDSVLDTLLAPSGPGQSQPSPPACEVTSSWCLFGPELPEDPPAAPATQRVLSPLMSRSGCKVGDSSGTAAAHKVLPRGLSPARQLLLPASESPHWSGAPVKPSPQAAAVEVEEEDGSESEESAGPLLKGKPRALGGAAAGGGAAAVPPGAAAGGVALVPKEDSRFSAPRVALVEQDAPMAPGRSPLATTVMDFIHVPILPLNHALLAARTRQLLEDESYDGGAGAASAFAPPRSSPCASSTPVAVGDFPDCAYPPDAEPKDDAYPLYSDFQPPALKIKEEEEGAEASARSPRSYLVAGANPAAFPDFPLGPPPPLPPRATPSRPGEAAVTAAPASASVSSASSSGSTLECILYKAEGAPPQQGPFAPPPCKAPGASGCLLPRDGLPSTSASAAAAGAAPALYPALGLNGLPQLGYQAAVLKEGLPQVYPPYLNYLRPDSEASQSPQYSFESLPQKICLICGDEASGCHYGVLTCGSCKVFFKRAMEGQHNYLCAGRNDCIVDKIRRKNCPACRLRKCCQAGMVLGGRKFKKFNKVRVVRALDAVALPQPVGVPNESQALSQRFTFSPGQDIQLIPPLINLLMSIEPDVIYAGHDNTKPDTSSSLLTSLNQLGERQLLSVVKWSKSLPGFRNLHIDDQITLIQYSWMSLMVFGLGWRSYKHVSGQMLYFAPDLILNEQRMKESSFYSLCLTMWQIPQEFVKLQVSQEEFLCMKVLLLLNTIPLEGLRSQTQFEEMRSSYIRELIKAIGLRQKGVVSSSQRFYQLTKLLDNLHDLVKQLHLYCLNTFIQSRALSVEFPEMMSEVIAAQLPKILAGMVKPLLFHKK
Procedure, shortened: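 Readout is the blue/green (ch2/ch1) substrate cleavage ratio after 2 hours at room temperature, following 16 hr co-treatment of PR-bla HEK293T cells with compound and 1nM promegestone. Multiplexed CellTiter-Glo viability flags cytotoxicity; DMSO baseline.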

[8] = TOX21_PR_BLA_Followup_Agonist_viability: Viability Assessment in the Tox21 HEK293 Progesterone Receptor (PR) Agonism Beta-lactamase Follow-Up Assay (AID 2283935);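 note: signal loss means lower viability so actives are cytotoxic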
Procedure, shortened: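 Run multiplexed with the beta-lactamase FRET read, this endpoint measures ATP by CellTiter-Glo luminescence (30 min, room temperature). PR-UAS-bla HEK293T cells received compound 6 hr after plating and were then incubated 16 hr at 37C in 2% stripped serum.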

[9] = TOX21_PR_BLA_Followup_Antagonist_viability: Viability Assessment in the Tox21 HEK293 Progesterone Receptor (PR) Antagonism Beta-lactamase Follow-Up Assay (AID 2283936);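 note: cells exposed to compound with R5020 agonist for 16 h; hits lower the luminescence signal meaning cytotoxicity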
Procedure, shortened: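 PR-UAS-bla HEK293T cells in medium with 2% charcoal-stripped FBS were treated with compounds plus R5020 for 16 hr at 37C. After the beta-lactamase read, CellTiter-Glo was added to the same wells and luminescence read after 30 min at room temperature.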

PGR (gene 5241) [10] = target: PGR (gene 5241) (UniProt P06401); assay: TOX21_PR_LUC_Followup_Antagonist: Tox21 HEK293 Progesterone Receptor (PR) Antagonism Luciferase Follow-Up Assay (AID 2283938);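 note: curve fitted upward as signal gain over DMSO baseline despite antagonist label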
Procedure, shortened: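 Cells are grown 5 days in charcoal-stripped-FBS assay medium, plated, left 5 h, then dosed with compound and incubated 16 h. ONE-Glo reagent is added and luminescence read after 30 min.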

[11] = TOX21_PR_LUC_Followup_Agonist_viability: Viability Assessment in the Tox21 HEK293 Progesterone Receptor (PR) Agonism Luciferase Follow-Up Assay (AID 2283941);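 note: loss of signal means cytotoxicity so actives lower viability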
Procedure, shortened: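 Cytotoxicity counter-readout in the PR-A luciferase reporter line HEK293, with 16 h compound exposure at 37C after cells were cultured in charcoal-stripped serum. Cellular ATP quantified by CellTiter-Glo luminescence.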

[12] = UKN5_HCS_SBAD2_neurite_outgrowth: University of Konstanz (UKN) Leist Lab Neurite Outgrowth Assay in human iPSC-derived immature Dorsal Root Ganglia Neurons (UKN5) (AID 2284070; active = hit-call score of the fitted dose curve at least 0.9, where 1 is the maximum; inactive = score below 0.9); conditions: actives raise or lower the signal
Procedure, shortened: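 Neurite area from calcein-AM high-content images after 24 h exposure (staining included), with H-33342 for viability, fitted both directions against DMSO. Cells: thawed immature SBAD2 peripheral neurons, 100.000 cells/cm2, with CHIR99021, SU5402, DAPT; dosing 1 h after seeding.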

[13] = UKN4_HCS_LUHMES_neurite_outgrowth: University of Konstanz (UKN) Leist Lab Neurite Outgrowth Assay in human LUHMES cells (UKN4) (AID 2284206; active = hit-call score of the fitted dose curve at least 0.9, where 1 is the maximum; inactive = score below 0.9); conditions: actives raise or lower the signal
Procedure, shortened: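 After 24 h compound treatment beginning shortly after replating of 2-day-differentiated LUHMES cells, calcein-AM and H-33342 live staining allowed high-content imaging of neurite area and viability. Fitted bidirectionally against DMSO.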

[14] = UKN4_HCS_LUHMES_cell_viability: Viability Assessment in the University of Konstanz (UKN) Leist Lab Neurite Outgrowth Assay in human LUHMES cells (UKN4) (AID 2284232; active = hit-call score of the fitted dose curve at least 0.9, where 1 is the maximum; inactive = score below 0.9)
Procedure, shortened: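 Viability was read by high-content imaging of calcein-AM/H-33342-stained cells after 24 h toxicant exposure, staining included. Cells: human LUHMES on day 2 of dopaminergic differentiation, dosed shortly after attachment; DMSO baseline, bidirectional curve fitting.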

[15] = UKN2_HCS_IMR90_cell_viability: Viability Assessment in the University of Konstanz (UKN) Leist Lab Neural Crest Cell Migration Assay in human induced IMR90 Pluripotent Stem Cells (UKN2) (AID 2284233; active = hit-call score of the fitted dose curve at least 0.9, where 1 is the maximum; inactive = score below 0.9;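 note: viability of neural crest cells differentiated from IMR90 iPSC measured by calcein-AM fluorescence imaging; cells exposed to compound for 24 h after a 24 h migration phase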)
Procedure, shortened: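 cMINC format, iPSC-derived neural crest (IMR90); 24 h migration (EGF/FGF, N2-S), then 24 h toxicant. Calcein-AM/H-33342 stain 30 min; fluorescence intensity by HCS; DMSO-normalised, bidirectional fitting.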

PGR (gene 5241) [16] = target: PGR (gene 5241) (UniProt P06401); assay: TOX21_PR_LUC_Followup_Agonist: Tox21 HEK293 Progesterone Receptor (PR) Agonism Luciferase Follow-Up Assay (AID 2283937; active = hit-call score of the fitted dose curve at least 0.9, where 1 is the maximum; inactive = score below 0.9)
Procedure, shortened: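 Agonism scored as luciferase induction over DMSO, read by ONE-Glo after 30 min at RT. Compounds were incubated 16 h at 37C on HEK293-PR-A-luc cells (3,000/well, pre-plated 5 h) previously grown 5 days in charcoal-stripped serum.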

[17] = CCTE_Harrill_HTTr_Viability_MCF7: CCTE's 6-hour Cell Viability Assessment for the High-Throughput Transcriptomics (HTTr) Platform, in MCF-7 cells cultured in DMEM + 10% fetal bovine serum, Harrill Lab (AID 2284010; active = hit-call score of the fitted dose curve at least 0.9, where 1 is the maximum; inactive = score below 0.9)
Procedure, shortened: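 Propidium iodide exclusion, imaged by high-content analysis, gauged viability after a six-hour exposure across eight concentrations. Cells were MCF-7 grown in DMEM with 10% fetal bovine serum; fits run in both directions against DMSO.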

[18] = CCTE_Harrill_HTTr_Apoptosis_MCF7: CCTE's 6-hour Apoptosis Assessment for the High-Throughput Transcriptomics (HTTr) Platform, in MCF-7 cells cultured in DMEM + 10% fetal bovine serum, Harrill Lab (AID 2284011; active = hit-call score of the fitted dose curve at least 0.9, where 1 is the maximum; inactive = score below 0.9)
Procedure, shortened: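 MCF-7 (DMEM + 10% FBS), 384-well; 8-pt dilution series, 6 h chemical exposure; caspase-3/7 activation via CellEvent Caspase 3/7 Green, HCI; bidirectional fit vs DMSO.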

CN(C)CCc1c[nH]c2ccc(O)cc12
outcome [1]: inactive
outcome [2]: inactive
outcome [3]: inactive

CNCC(=O)c1ccc(O)c(O)c1
outcome [1]: inactive
outcome [2]: inactive
outcome [4]: inactive
outcome [5]: inactive

COc1ccc2c(c1)C13CCCC[C@@H]1C(C2)N(C)CC3 (stereo partly specified)
outcome [1]: inactive
outcome [2]: inactive
outcome [4]: inactive
outcome [3]: inactive

CC(CCc1ccccc1)NC(C)C(O)c1ccc(O)cc1 (stereo unspecified)
outcome [1]: inactive
outcome [2]: inactive

CCCCCCBr
outcome [1]: inactive
outcome [2]: inactive
outcome [4]: inactive
outcome [3]: inactive
outcome [6]: inactive

C[C@H]1CCC[C@H](O)CCCCCc2cc(O)cc(O)c2C(=O)O1
outcome [1]: inactive
AC50 [2]: 74.2 µM (active)
outcome [2]: inactive
outcome [3]: inactive
outcome [5]: inactive
outcome [6]: inactive
AC50 (PGR (gene 5241) [7]): 4.51 µM (active)
outcome [8]: inactive
outcome [9]: inactive
AC50 (PGR (gene 5241) [10]): 10.1 µM (active)
outcome [11]: inactive

C(COCC1CO1)OCC1CO1 (stereo unspecified)
outcome [1]: inactive
outcome [2]: inactive
outcome [4]: inactive
outcome [3]: inactive
outcome [5]: inactive
outcome [6]: inactive

O=Cc1ccc(Cl)cc1Cl
outcome [1]: inactive
outcome [2]: inactive
outcome [3]: inactive
outcome [5]: inactive
outcome [6]: inactive

CCCC[n+]1cccc(C)c1
outcome [1]: inactive
outcome [2]: inactive
outcome [3]: inactive

N#CC(Cl)Cl
outcome [1]: inactive
outcome [2]: inactive
outcome [4]: inactive
outcome [3]: inactive
outcome [5]: inactive
outcome [6]: inactive

CC(=O)Oc1ccc2c3c1O[C@H]1[C@@H](OC(C)=O)C=C[C@H]4[C@@H](C2)N(C)CC[C@@]341
outcome [1]: inactive
outcome [2]: inactive
outcome [4]: inactive
outcome [3]: inactive
outcome [5]: inactive
outcome [6]: inactive
outcome [12]: inactive
outcome [13]: inactive
outcome [14]: inactive
outcome [15]: inactive

C[C@@H]([C@H](O)c1ccccc1)N(C)C
outcome [1]: inactive
outcome [2]: inactive
outcome [4]: inactive
outcome [3]: inactive
outcome [5]: inactive
outcome [6]: inactive

CN1C(=O)CN=C(c2ccccc2)c2cc([N+](=O)[O-])ccc21
outcome [1]: inactive
outcome [2]: inactive
outcome [4]: inactive
outcome [3]: inactive
outcome [5]: inactive

c1ccc2c(c1)OCC(C1=NCCN1)O2 (stereo unspecified)
outcome [1]: inactive
outcome [2]: inactive
outcome [4]: inactive
outcome [3]: inactive
outcome [6]: inactive

c1ccc2c(c1)Sc1ccccc1N2C[C@@H]1CN2CCC1CC2
outcome [1]: inactive
outcome [2]: inactive
outcome [4]: inactive
outcome [3]: inactive
AC50 [6]: 43.6 µM (active)

C#C[C@]1(O)CC[C@H]2[C@@H]3CCC4=CC(=O)CCC4=C3C=C[C@@]21CC
outcome [1]: inactive
outcome [2]: inactive
outcome [4]: inactive
outcome [3]: inactive
outcome [5]: inactive
outcome [6]: inactive
outcome (PGR (gene 5241) [7]): inactive
outcome [8]: inactive
outcome [9]: inactive
AC50 (PGR (gene 5241) [16]): 0.00156 µM (active)
outcome (PGR (gene 5241) [10]): inactive
outcome [11]: inactive

Nc1cc(Cl)ccc1O
AC50 [1]: 49.9 µM (active)
AC50 [2]: 59.7 µM (active)
outcome [4]: inactive
AC50 [3]: 62.6 µM (active)
outcome [5]: inactive
AC50 [6]: 54.8 µM (active)

BrC(Br)Br
outcome [1]: inactive
outcome [2]: inactive
outcome [4]: inactive
outcome [3]: inactive
outcome [5]: inactive
outcome [6]: inactive
outcome [17]: inactive
outcome [18]: inactive

CC(Cc1ccccc1)NC=O (stereo unspecified)
outcome [1]: inactive
outcome [2]: inactive
outcome [4]: inactive
outcome [3]: inactive
outcome [5]: inactive
outcome [6]: inactive

CCCCCCCCCCCCCCCCn1cc[n+](C)c1
AC50 [1]: 51.5 µM (active) and 29.9 µM (active) and 17.5 µM (active)
AC50 [2]: 9.54 µM (active)
outcome [2]: inactive
AC50 [6]: 71.6 µM (active) and 77.7 µM (active) and 60.1 µM (active)
outcome [6]: inactive

O=C1C=C2C=C[C@@H]3C[C@@]2(O1)[C@H]1CCCCN31
outcome [1]: inactive
outcome [2]: inactive
outcome [3]: inactive
outcome [5]: inactive

CCOP(=S)(OCC)SCCl
outcome [1]: inactive
outcome [2]: inactive
outcome [4]: inactive
outcome [5]: inactive
outcome [6]: inactive

CCCCCCCCCCCCCCCl
outcome [1]: inactive
outcome [2]: inactive
outcome [4]: inactive
outcome [3]: inactive
outcome [6]: inactive

CCOC(=O)c1ncn2c1CN(C)C(=O)c1c(I)cccc1-2
outcome [1]: inactive
outcome [2]: inactive
outcome [4]: inactive
outcome [3]: inactive
outcome [6]: inactive
